Sampled rows, rich in hits. Any-hit rate of the full collection: about 27%.
CYP2C9 inhib: blockers of cytochrome P450 2C9 activity – biochemical, luminescence, ADME assay, primary screen. inhibition, % at 5 µM. CYP2C9 Supersomes, luciferin-H conversion. P11712. AID 777, 2007. hit rate 20% among 96,000;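 active = blocking of liver enzyme CYP2C9 beyond about 50% at 5 µM, limit read from the data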
CYP2C9 act: human CYP2C9 activators, primary screen, biochemical, luminescence. Cytochrome P450 2C9 (Homo sapiens), P11712. recombinant CYP2C9, luciferin-H conversion; active compounds read high; factor 1 = untreated enzyme, 0 = blocked. activation factor at 5 µM. hit rate 1.4% among 96,000. AID 1024, 2008;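 active = activation factor of 2 or more for CYP2C9 at a 5 µM dose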;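 also: 0 = sulfaphenazole-blocked wells and 1 = vehicle-only wells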
CYP2C19 inhib: blockers of cytochrome P450 2C19 activity – biochemical, luminescence, ADME assay, primary screen | P33261 | AID 778, 2007 | hit rate 21% among 96,000 | inhibition, % at 5 µM | CYP2C19 Supersomes, luciferin-H EGE luminescence, 30 min;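 active = CYP2C19 inhibition above a set limit at 5 µM in the primary screen, cut at about 50% in these data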;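 also: plate controls were negative control wells for no effect and 2.5 mM tranylcypromine positive control for full effect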
sEH inh: soluble epoxide hydrolase inhibitors, primary screen, biochemical, human sEH; Bifunctional epoxide hydrolase 2 (Homo sapiens), P34913; hit rate 0.34% among 91,000; AID 707, 2007; inhibition, % at 2 µM; recombinant human sEH enzymatic activity assay; in the data active = inhibition above about 80%
Target sequence (P34913 whole entry, looked up): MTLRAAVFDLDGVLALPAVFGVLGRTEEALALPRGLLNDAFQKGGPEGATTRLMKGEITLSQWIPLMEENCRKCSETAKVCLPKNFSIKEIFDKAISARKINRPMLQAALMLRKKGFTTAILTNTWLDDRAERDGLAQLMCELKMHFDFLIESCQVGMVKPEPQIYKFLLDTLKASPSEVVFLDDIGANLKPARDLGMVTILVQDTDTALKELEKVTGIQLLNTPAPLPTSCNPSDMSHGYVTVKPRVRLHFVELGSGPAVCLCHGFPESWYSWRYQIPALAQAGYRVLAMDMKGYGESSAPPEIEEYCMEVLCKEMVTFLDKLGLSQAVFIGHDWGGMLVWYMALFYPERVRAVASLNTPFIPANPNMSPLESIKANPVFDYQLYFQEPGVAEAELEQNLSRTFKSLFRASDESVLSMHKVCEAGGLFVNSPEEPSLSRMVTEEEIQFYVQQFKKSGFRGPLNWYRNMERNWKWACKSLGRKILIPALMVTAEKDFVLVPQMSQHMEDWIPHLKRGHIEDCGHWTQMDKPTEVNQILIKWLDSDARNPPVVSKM
CYP2C19 act: human CYP2C19 activators, primary screen, biochemical, luminescence | Cytochrome P450 2C19 (Homo sapiens), P33261 | recombinant CYP2C19, luciferin-H EGE luminescence; active compounds read high; 0 = fully inhibited enzyme, 1 = untreated enzyme | activation factor at 5 µM | 96,000 tested, under 10 active | AID 1025, 2008;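 active = activation factor of at least 2 at 5 µM in the primary screen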;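 also: 0 = wells with 2.5 mM tranylcypromine and 1 = vehicle-only wells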
sEH act: soluble epoxide hydrolase activators, primary screen, biochemical, human sEH | AID 717, 2007 | activation, % at 2 µM | hit rate 0.04% among 91,000 | purified human sEH enzymatic activity, activator screen | Bifunctional epoxide hydrolase 2 (Homo sapiens), P34913; in the data active = activation above about 37%
The depositor's hits bear a star; x = no result shown; ! = not active in a repeat.

SMILES	CYP2C9 inhib	CYP2C9 act	CYP2C19 inhib	sEH inh	CYP2C19 act	sEH act
Cc1cccc(N=C2Sc3nc4c(C)c(C)ccc4cc3CN2CCN2CCOCC2)c1	47	0.5	16	-3	0.8	4
COc1cc(Cl)c(C)cc1NC(=O)CSc1nnc(-c2ccccn2)n1Cc1ccco1	50*	0.5	16	-17	0.8	15
Cc1oc(-c2ccccc2F)nc1CS(=O)(=O)CC(=O)NCc1ccco1	32	0.7	11	-8	0.9	7
CC(C)CCNC(=O)CN(Cc1cccs1)C(=O)CCC(=O)Nc1nccs1	29	0.7	20	4	0.8	-2
c1ccc(CCn2nnnc2C(c2cccnc2)N2CCN(c3nc4ccccc4s3)CC2)cc1 (stereo unspecified)	36	0.6	59*	-7	0.4	5
COc1ccc(OC)c(NC(=O)COc2ccc(S(=O)(=O)NC(C)C)cc2)c1	44	0.6	46	18	0.5	-16
COC(=O)[C@H](C)NC(=O)Nc1cccc(C(F)(F)F)c1	x	x	x	8	x	-4
O=C(c1ccco1)N1CCN(c2ncnc3c2[nH]c2ccccc23)CC1	40	0.6	67*	-5	0.3	9
CN(c1cccc(NS(=O)(=O)c2cccs2)c1)S(C)(=O)=O	-18	1.2	20	7	0.8	-2
COc1ccc(OC)c(Nc2nc(-c3cccs3)cs2)c1	12	0.9	2	9	1	-6
CCOc1ccc(N2CC(C(=O)Nc3ncccc3C)CC2=O)cc1 (stereo unspecified)	24	0.8	-6	1	1.1	3
Cc1cc(N(C(=O)c2ccco2)C(C(=O)NC2CCCCC2)c2ccccc2)ccc1-n1cnnn1 (stereo unspecified)	92*	0.1	56*	-11	0.4	12
O=S(=O)(c1cccc2cccnc12)N1CCN(Cc2ccc3c(c2)OCO3)CC1	-150	2.5*	46	x	0.5	x
O=C(CSc1nnc(-c2ccc(Br)cc2)o1)Nc1cccc2ccccc12	74*	0.3	70*	17	0.3	-12
COCCn1c(SCC(=O)N2CCCc3ccccc32)nnc1-c1ccoc1C	x	x	x	-14	x	12
Cc1noc(/C=C/N(C)C)c1S(=O)(=O)N1CCCC(C(=O)NC(C)c2ccccc2)C1 (stereo unspecified)	68*	0.3	34	x	0.7	x
COc1ccc(-n2nc(C(=O)Nc3ccc4c(c3)OCO4)c3ccccc3c2=O)c(OC)c1	48	0.5	10	x	0.9	x
CC(=O)N1CCc2cc(S(=O)(=O)NCCC(=O)NC3CCN(Cc4ccccc4)CC3)ccc21	10	0.9	-2	x	1	x
Cc1ccnc(SCCn2c(N3CCC(C)CC3)nc3c2c(=O)[nH]c(=O)n3C)n1	9	0.9	2	-11	1	14
CC(=O)Nc1ccc(SCC(=O)N(CCC#N)c2cc(C)cc(C)c2)cc1	70*	0.3	82*	-11	0.2	12
O=C(O)CC(CNS(=O)(=O)c1ccccc1)c1ccccc1 (stereo unspecified)	6	0.9	6	x	0.9	x
C1=C(c2ccccc2)N2CCN=C2S1	7	0.9	2	0	1	2
CCCc1cc(C(=O)NCc2cccs2)no1	32	0.7	74*	3	0.3	-1
Cn1c(=O)c2c(nc(SCc3cc4c(cc3Cl)OCO4)n2C)n(C)c1=O	-10	1.1	14	x	0.9	x
Cc1csc(SCC(=O)NC(=O)NCc2ccccc2)n1	16	0.8	28	-8	0.7	9
SMILES	CYP2C9 inhib	CYP2C9 act	CYP2C19 inhib	sEH inh	CYP2C19 act	sEH act
O=C(COC(=O)c1cccc(S(=O)(=O)N2CCN(c3ccccc3)CC2)c1)NCc1ccco1	44	0.6	78*	-2	0.2	1
Cc1ncoc1C(=O)Nc1ccccc1-c1ccccc1	30	0.7	16	-13	0.8	9
CCOC(=O)Cc1csc(SCC(=O)/C(C#N)=C(\C)N)n1	19	0.8	95*	2	0.1	-3
COC(=O)c1ccc(CSc2nnc(CNC(=O)COc3ccc(Cl)cc3)o2)o1	68*	0.3	38	16	0.6	-14
CCOc1ccc2nc(SCC(=O)N3CCCCCC3)c(C#N)cc2c1	69*	0.3	18	-8	0.8	6
CC(=O)Nc1ccc(S(=O)(=O)N2CCSC2c2ccc(C)cc2)cc1 (stereo unspecified)	55*	0.4	20	2	0.8	-3
COc1ccc(-n2c(Cc3cccn3C)nnc2SCC(=O)NCC2CCCO2)cc1 (stereo unspecified)	-7	1.1	-16	8	1.2	-9
COc1ccccc1C(=O)C1Nc2ccccc2-c2nnc(SC)nc2O1 (stereo unspecified)	x	x	x	-7	x	10
CCN(CC)C(=O)CCCOc1ccc(Cl)cc1Cl	21	0.8	97*	9	0	-7
Fc1ccccc1/C=N/n1cnnc1	0	1	5	10	0.9	-7
Cc1ccc(N(C(=O)c2ccccn2)C2(C(=O)NC3CCCC3)CCCCC2)cc1	93*	0.1	37	6	0.6	-7
Cc1ccc(-c2nnn(CC(=O)NCCc3ccc4c(c3)OCO4)n2)o1	89*	0.1	60*	15	0.4	-16
Cc1cc2cc(CNC(=O)c3ccc(S(=O)(=O)N4CCCC4)cc3)ccc2n1C	82*	0.2	4	30	1	-31
COc1ccccc1CCNC(=O)c1cnn2c(C(F)F)cc(C)nc12	-60	1.6	77*	x	0.2	x
COc1ccc(NS(=O)(=O)c2ccc3oc(SC4CCOC4=O)nc3c2)cc1 (stereo unspecified)	100*	0	97*	-10	0	9
Cc1cc(C)c(C)c(OCC(=O)N2CCOCC2)c1	-80	1.8	67*	2	0.3	1
N#CCCn1cc(C(CC(=O)c2ccc(Br)cc2)C(=O)O)c2ccccc21 (stereo unspecified)	58*	0.4	29	x	0.7	x
CCOC(=O)CC(=O)CSc1nc2c(sc(=S)n2-c2ccccc2)c(=O)[nH]1	66*	0.3	4	-23	1	19
Cc1ccc(S(=O)(=O)Nc2nc3ccccc3nc2N2CCN(c3ccccc3F)CC2)cc1	100*	0	30	-16	0.7	19
COC(=O)CN(c1ccc2c(c1)OCO2)S(C)(=O)=O	12	0.9	46	-10	0.5	9

Compound activity (PubChem BioAssay)
